# Experimental data: PubChem BioAssay (NCATS)
# Records with an inconclusive call do not appear. A call without a number means that no potency is given here. Values without a mark were called inactive. Activity calls are given as the source filed them. Calls follow the shape of the dose curve; as a rule, active = well fitted inhibition curve with a large enough effect; inconclusive = small, poorly fitted or top-dose-only effect; inactive = flat fitted curve, though single readings scatter.
# Key:
# CRL-7250 = normal cell line; experiment: Cytotoxic Profiling of Annotated Libraries Using Quantitative High-Throughput Screening (AID 1296008); conditions: Five cell lines viability, CellTiter-Glo ATP luminescence, 48-72 h; max response: hits give low values
# Summary of the method: (§1)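 Compounds were pin-transferred onto cells and incubated 48 or 72 hr at 37 degree Celsius, 95% humidity. CellTiter-Glo was added, plates sat 10 min at room temperature, then ATP-coupled luminescence was imaged as the viability read-out.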
# HEK293 = experiment: as above; conditions: Five cell lines viability, CellTiter-Glo ATP luminescence, 48-72 h; max response: hits give low values
# Summary of the method: as §1
# NIH3T3 = experiment: as above; conditions: Five cell lines viability, CellTiter-Glo ATP luminescence, 48-72 h; max response: hits give low values
# Summary of the method: as §1
# HEK293T = experiment: qHTS assay to identify novel small-molecules to repurpose for Merkel cell carcinoma treatment (AID 1296009); conditions: MCC and control cell lines, CellTiter-Glo viability, 72 h; at 44.8 µM (top of the series) unless noted
# Summary of the method: (§2)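 Luminescence from CellTiter-Glo, read 10 min after addition at room temperature, reported viability following a 72 hr, 37 degree celsius treatment with NPC or MIPE compounds in titration; values normalized to plate controls.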
# MCC-13 = experiment: as above; conditions: MCC and control cell lines, CellTiter-Glo viability, 72 h; series mostly up to 46 µM
# Summary of the method: as §2
# MCC-26 = experiment: as above; conditions: MCC and control cell lines, CellTiter-Glo viability, 72 h; series mostly up to 46 µM
# Summary of the method: as §2
# MKL-1 = experiment: as above; conditions: MCC and control cell lines, CellTiter-Glo viability, 72 h; series mostly up to 46 µM
# Summary of the method: as §2
# MKL-2 = experiment: as above; conditions: MCC and control cell lines, CellTiter-Glo viability, 72 h; series mostly up to 46 µM
# Summary of the method: as §2
# KB-3-1 = experiment: Cytotoxic Profiling of Annotated Libraries Using Quantitative High-Throughput Screening (AID 1296008); conditions: Five cell lines viability, CellTiter-Glo ATP luminescence, 48-72 h; max response: hits give low values
# Summary of the method: as §1
# HaCat [1] = experiment: as above; conditions: Five cell lines viability, CellTiter-Glo ATP luminescence, 48-72 h; max response: hits give low values
# Summary of the method: as §1
# HACAT [2] = experiment: qHTS assay to identify novel small-molecules to repurpose for Merkel cell carcinoma treatment (AID 1296009); conditions: MCC and control cell lines, CellTiter-Glo viability, 72 h; at 44.8 µM (top of the series) unless noted
# Summary of the method: as §2
# Also: nearly all actives have a fitted effect of over 60% in size.
# Potency is read from the fitted curve at half-maximal effect.
smiles,measurement,setting,value
CCN1CCCC1CN (stereo not given),max response,CRL-7250,3.84%
same,outcome,HEK293,inactive
same,max response,NIH3T3,-1.87%
same,outcome,HEK293T,inactive
same,Potency,MCC-13,inactive
same,Potency,MCC-26,inactive
same,Potency,MKL-1,inactive
same,Potency,MKL-2,inactive
COC(=O)c1c(Cl)c(Cl)c(C(=O)OC)c(Cl)c1Cl,max response,CRL-7250,-7.84%
same,max response,HEK293,-21.7%
same,max response,KB-3-1,-7.26%
same,max response,NIH3T3,-9.58%
same,Potency,MCC-13,inactive
same,Potency,MCC-26,inactive
same,Potency,MKL-1,inactive
same,Potency,MKL-2,inactive
COc1cc(S(N)(=O)=O)cc(C(=O)O)c1OC,max response,CRL-7250,3.62%
same,max response,HEK293,-2.74%
same,max response,HaCat [1],2%
same,outcome,NIH3T3,inactive
same,Potency,MCC-13,inactive
same,Potency,MKL-1,inactive
same,Potency,MKL-2,inactive
CCC1=C[C@@H]2CN(C1)Cc1c([nH]c3ccccc13)[C@@](C(=O)OC)(c1cc3c(cc1OC)N(C)[C@H]1[C@@](O)(C(=O)OC)[C@H](OC(C)=O)[C@]4(CC)C=CCN5CC[C@]31[C@@H]54)C2,Potency,CRL-7250,42.2 nM (active)
same,Potency,HEK293,8.4 nM (active)
same,outcome,HaCat [1],inactive
same,outcome,HACAT [2],inactive
same,Potency,MKL-2,18.8 nM (active)
CCOC(=O)c1ccc(O)c(O)c1,max response,CRL-7250,2.32%
same,outcome,HEK293,inactive
same,max response,HaCat [1],-0.432%
same,outcome,HEK293T,inactive
same,Potency,MCC-26,inactive
same,Potency,MKL-1,5960 nM (active)
CCCCCN(CCCOC)C(=O)C(CCC(=O)O)NC(=O)c1ccc(Cl)c(Cl)c1 (stereo not given),max response,CRL-7250,-0.363%
same,max response,HEK293,-5.64%
same,max response,NIH3T3,-3.2%
same,Potency,MCC-13,inactive
same,Potency,MCC-26,inactive
same,Potency,MKL-1,inactive
same,Potency,MKL-2,inactive
C#CC(C)(CC)OC(=O)c1ccccc1C(=O)O (stereo not given),max response,CRL-7250,-9.5%
same,max response,HEK293,4.2%
same,max response,HaCat [1],-2.23%
same,outcome,NIH3T3,inactive
same,Potency,MCC-13,inactive
same,Potency,MKL-1,inactive
same,Potency,MKL-2,inactive
CC(C)(C)NCC(O)COc1ccccc1OCC1CCCO1 (stereo not given),max response,CRL-7250,-2.81%
same,max response,HEK293,-1.05%
same,outcome,NIH3T3,inactive
same,Potency,MCC-13,inactive
same,Potency,MCC-26,inactive
same,Potency,MKL-1,inactive
same,Potency,MKL-2,inactive
Nc1ncnc2c1ncn2Cc1c(F)cccc1Cl,max response,CRL-7250,-8.42%
same,outcome,HEK293,inactive
same,outcome,NIH3T3,inactive
same,outcome,HEK293T,inactive
same,Potency,MCC-13,inactive
same,Potency,MCC-26,inactive
same,Potency,MKL-1,inactive
same,Potency,MKL-2,inactive
CC1(C)O[C@@H]2C[C@H]3[C@@H]4CCC5=CC(=O)C=C[C@]5(C)[C@@]4(F)[C@@H](O)C[C@]3(C)[C@]2(C(=O)CO)O1,max response,CRL-7250,-0.473%
same,max response,HEK293,-6.9%
same,max response,HaCat [1],-7.17%
same,max response,NIH3T3,-1.75%
same,Potency,MCC-13,inactive
same,Potency,MKL-1,inactive
same,Potency,MKL-2,inactive
C#Cc1ccc(-c2ccccc2F)cc1,max response,CRL-7250,-10.3%
same,max response,HEK293,-8.83%
same,max response,HaCat [1],3.65%
same,outcome,NIH3T3,inactive
same,Potency,MCC-13,inactive
same,Potency,MKL-1,inactive
same,Potency,MKL-2,inactive
c1ccc(C(O[C@H]2CCCN(CCc3ccc4c(c3)OCO4)C2)c2ccccc2)cc1,max response,CRL-7250,-1.12%
same,max response,HaCat [1],0.583%
same,max response,KB-3-1,-8.06%
same,max response,NIH3T3,-0.771%
same,Potency,MCC-13,inactive
same,Potency,MCC-26,inactive
same,Potency,MKL-1,inactive
same,Potency,MKL-2,inactive
CCCCNc1ccc(C(=O)OCCN(CC)CC)cc1,max response,CRL-7250,-6.06%
same,max response,HaCat [1],-28.3%
same,max response,KB-3-1,-0.138%
same,Potency,MCC-13,inactive
same,Potency,MCC-26,inactive
same,Potency,MKL-1,inactive
same,Potency,MKL-2,inactive
CC(=O)[C@@]1(O)CC[C@H]2[C@@H]3C[C@H](C)C4=CC(=O)CC[C@]4(C)[C@H]3CC[C@@]21C,max response,CRL-7250,-14.2%
same,max response,HaCat [1],-16.6%
same,max response,KB-3-1,-7.02%
same,Potency,MCC-13,inactive
same,Potency,MCC-26,inactive
same,Potency,MKL-1,inactive
CN(C)[C@@H]1C(=O)C(C(N)=O)=C(O)[C@@]2(O)C(=O)C3=C(O)c4c(O)cccc4C[C@H]3C[C@@H]12,max response,CRL-7250,-0.669%
same,max response,HaCat [1],-5.74%
same,max response,NIH3T3,1.19%
same,Potency,MCC-13,inactive
same,Potency,MCC-26,inactive
COc1cc2nc(Cl)nc(N)c2cc1OC,outcome,CRL-7250,inactive
same,max response,HaCat [1],0.108%
same,max response,NIH3T3,-0.129%
same,Potency,MCC-13,inactive
same,Potency,MCC-26,inactive
same,Potency,MKL-1,inactive
same,Potency,MKL-2,inactive
CCC(=O)Oc1ccc2c(c1)CC[C@@H]1[C@@H]2CC[C@@]2(C)[C@H]1C[C@@H](OC(=O)CC)[C@@H]2OC(=O)CC,max response,CRL-7250,-3.71%
same,max response,HaCat [1],-1.68%
same,outcome,NIH3T3,inactive
same,Potency,MCC-13,inactive
same,Potency,MCC-26,inactive
same,Potency,MKL-1,inactive
same,Potency,MKL-2,inactive
Cc1ccc(Cl)c(OCC(O)CNC(C)(C)C)c1 (stereo not given),outcome,CRL-7250,inactive
same,max response,HaCat [1],2.84%
same,max response,NIH3T3,1.79%
same,Potency,MCC-13,inactive
same,Potency,MCC-26,inactive
same,Potency,MKL-1,inactive
same,Potency,MKL-2,inactive
O=C1NC(=O)/C(=C/c2ccc3c(c2)OC(F)(F)O3)S1,max response,CRL-7250,4.23%
same,max response,HaCat [1],-3.64%
same,max response,NIH3T3,-4.12%
CCN1C(=O)c2ccccc2C1Nc1ccc(OCCN2CCCCC2)cc1 (stereo not given),max response,CRL-7250,-2.5%
same,max response,HaCat [1],-6.62%
same,outcome,KB-3-1,inactive
same,max response,NIH3T3,-13.7%
same,Potency,MCC-13,inactive
same,Potency,MCC-26,inactive
same,Potency,MKL-1,inactive
same,Potency,MKL-2,inactive
CCC(CN)=C(c1ccccc1)c1ccccc1,outcome,CRL-7250,inactive
same,max response,HaCat [1],1.4%
same,outcome,NIH3T3,inactive
same,Potency,MCC-13,inactive
same,Potency,MCC-26,inactive
same,Potency,MKL-1,inactive
same,Potency,MKL-2,inactive
CCOC(=O)c1ccc(NC(=O)CN2CCCCC2)cc1,max response,CRL-7250,-6.82%
same,max response,HaCat [1],4.59%
same,outcome,KB-3-1,inactive
same,outcome,NIH3T3,inactive
same,Potency,MCC-13,inactive
same,Potency,MCC-26,inactive
same,Potency,MKL-1,inactive
same,Potency,MKL-2,inactive
